Screening results deposited in PubChem BioAssay by National Center for Advancing Translational Sciences (NCATS).
Cruzain Triton = inhibitors of Trypanosoma cruzi cruzain with detergent | P25779 | hit rate 0.43% among 200,000 | Potency, µM, inactives show max response, negative = inhibition, most hits filed as inhibitors | purified cruzain, Z-FR-AMC fluorescence, 0.01% Triton;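 note: plate controls were neutral wells for no effect and buffer without enzyme for full effect; nearly all actives have a fitted effect of over 40% in size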
Target sequence (P25779 123-467 limits assumed): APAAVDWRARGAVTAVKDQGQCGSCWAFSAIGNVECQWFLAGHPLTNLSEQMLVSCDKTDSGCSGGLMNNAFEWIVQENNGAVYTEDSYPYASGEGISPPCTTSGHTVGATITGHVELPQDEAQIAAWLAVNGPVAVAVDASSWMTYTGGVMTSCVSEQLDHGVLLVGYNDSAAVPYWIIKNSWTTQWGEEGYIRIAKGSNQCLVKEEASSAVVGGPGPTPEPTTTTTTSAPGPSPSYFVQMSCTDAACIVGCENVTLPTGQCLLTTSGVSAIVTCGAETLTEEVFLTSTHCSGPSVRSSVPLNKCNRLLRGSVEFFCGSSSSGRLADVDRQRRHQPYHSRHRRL
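Cruzain (1.5 nM) preincubated 15 min at RT with compound in 100 mM sodium acetate pH 5.5, 5 mM DTT, 0.01% Triton X-100. Reaction started with 2 uM Z-FR-AMC; AMC fluorescence (ex 360/em 450 nm) change over 60 s gave rate.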
NS1 inh = influenza NS1 inhibition | Potency, µM (doses to about 46.1 µM), for the others: at the top dose activity, positive = more growth | hit rate 0.4% among 270,000 | AID 2326; calls by dose curve; note: actives are rising curves; nearly all actives have a fitted effect of over 50% in size
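A cell-based growth assay was used: compounds that relieve NS1-induced slow growth of budding yeast raise OD600. Assay medium was yeast nitrogen base with ammonium sulphate and -URA supplement, pH 6.0, with 2% galactose.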
Cruzain inh noDet = blocks cruzain activity in detergent-free assay. purified cruzain, Z-FR-AMC fluorescence, no detergent. Potency, µM, for the others: max response, negative = inhibition, usual class: inhibitors. hit rate 2.3% among 200,000. AID 1476;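 note: plate controls were enzyme without inhibitor for no effect and buffer without enzyme for full effect; nearly all actives have a fitted effect of over 40% in size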
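Purified cruzain at 1.5 nM, pre-incubated 15 min with compound at room temperature in 100 mM sodium acetate pH 5.5, 5 mM DTT, 0.00005% Triton X-100. Reaction started with 2 uM Z-FR-AMC; AMC fluorescence increase over 60 s gives rate.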
Active calls of the source: *. Shown is part of a subset that was picked to be rich in hits. Unless noted, calls come from the whole dose curve; as a rule, active = well fitted curve in the direction sought with a large enough effect; inconclusive = small, poorly fitted or top-dose-only effect, or another doubt; inactive = no such curve, though single readings can be large; an effect the other way counts as inactive or inconclusive. Potency is the fitted concentration of half-maximal effect.

`Cc1cc(C)nc(/N=C(/NC(=O)Nc2ccc(Cl)c(Cl)c2)Nc2cccc(Cl)c2)n1` gave Cruzain Triton 0%, NS1 inh -2% and Cruzain inh noDet 7.9µM*.
`CC(C)(C)C1CCc2c(sc(N)c2C(N)=O)C1` (stereo not given) gave Cruzain Triton -15%, NS1 inh -2% and Cruzain inh noDet 25µM*.
Screening CC(C)OCCCN1C(=O)c2[nH]nc(-c3ccccc3O)c2C1c1ccccc1F (stereo not given) returned Cruzain Triton -11% and Cruzain inh noDet -1%.
Cc1cc(Nc2cccc(C(F)(F)F)c2)nc2ccc(NC(=O)c3ccc(N(C)C)cc3)cc12 was read as Cruzain Triton -1% and Cruzain inh noDet inconclusive.
`CC(C)c1ccc(/C=C/C(=O)Nc2nc3ccc([N+](=O)[O-])cc3s2)cc1` gave Cruzain Triton 4%, NS1 inh inconclusive and Cruzain inh noDet 4µM*.
Screening COc1ccc(C(=O)NCC(=O)OCC(=O)c2ccc3c(c2)OCCO3)cc1 returned Cruzain Triton 16µM*, NS1 inh 0% and Cruzain inh noDet 13µM*.
For Cc1c(C(=O)OCC(=O)c2c(N)n(CC(C)C)c(=O)n(C)c2=O)oc2ccccc12 the results were Cruzain Triton -5%, NS1 inh inconclusive and Cruzain inh noDet inconclusive.
CCC(=O)[C@@H](c1ccccc1)c1ccccn1 was read as Cruzain Triton 7%, NS1 inh 0% and Cruzain inh noDet -8%.
Screening O=C(Nc1ccc(-c2nc3ccccc3[nH]2)cc1)c1ccccc1NS(=O)(=O)c1ccc(F)cc1 returned Cruzain Triton -8%, NS1 inh 7% and Cruzain inh noDet 16µM*.
`O=S(=O)(c1ccccc1)c1nc(-c2ccco2)oc1NCc1ccccc1` gave Cruzain Triton 22µM*, NS1 inh 3% and Cruzain inh noDet 25µM*.
For CCOC(=O)Cc1csc(N/N=C\c2cccc(Br)c2)n1 the results were Cruzain Triton -23%, NS1 inh 5% and Cruzain inh noDet 32µM*.
Screening COc1ccc(OC)c(S(=O)(=O)N2CCCCC2C(=O)N2CCN(c3ccccn3)CC2)c1 (stereo not given) returned Cruzain Triton -2%, NS1 inh -5% and Cruzain inh noDet -1%.
Screening O=C(Nc1cccc(F)c1)C1CC(=O)N(c2ccc(Br)cc2)C1 (stereo not given) returned Cruzain Triton -7%, NS1 inh -16% and Cruzain inh noDet -4%.
Screening COc1ccccc1/C=C(/CC(=O)NCc1ccccc1)c1nc2ccccc2s1 returned Cruzain Triton -4%, NS1 inh 8% and Cruzain inh noDet inconclusive.
COc1ncc2nc(-c3ccccc3)c(=O)n(-c3ccccc3)c2n1 was read as Cruzain Triton -4% and Cruzain inh noDet 4%.
Cc1ccc(-c2[nH]nc(N)c2N=Nc2cccc(Cl)c2C)cc1 was read as Cruzain Triton -3%, NS1 inh 20% and Cruzain inh noDet inconclusive.
`NC(=O)C[C@@H](N)c1nn[nH]n1` gave Cruzain Triton 9%, NS1 inh 1% and Cruzain inh noDet 8%.
For CCOC(=O)c1cc2c(=O)n3ccccc3nc2n(CCCOC)c1=NC(C)=O the results were Cruzain Triton 32µM*, NS1 inh -6% and Cruzain inh noDet inconclusive.
`COc1ccc(/C=N/NC(=O)C(=O)/C=C2\NC3(CCCC3)Cc3ccccc32)cc1` gave Cruzain Triton -4%, NS1 inh 16% and Cruzain inh noDet inconclusive.
COc1ccc2c(c1)c1c(c(=O)n(-c3ccccc3C)c(=O)n1CC(N)=O)n2C was read as Cruzain Triton 13% and Cruzain inh noDet 4%.
NCC1OC(n2cnc3c(=O)[nH]c(N)nc32)C(O)C1O (stereo not given) was read as Cruzain Triton 5% and Cruzain inh noDet -9%.
`O=C(N/N=C/c1c[nH]c2c1ccc1ccccc12)c1ccc([N+](=O)[O-])cc1` gave Cruzain Triton -4%, NS1 inh -9% and Cruzain inh noDet 6.3µM*.
For O=C(NCCN1CCCCC1)c1ccc(Cn2c(SCc3ccc(F)cc3)nc3cccnc32)cc1 the results were Cruzain Triton -7% and Cruzain inh noDet -2%.
Cc1ccc(CNC(=O)C(=O)Nc2c3c(nn2-c2ccccc2)CSC3)cc1 was read as Cruzain Triton 0% and Cruzain inh noDet inconclusive.
For CCOc1ccc(S(=O)(=O)Nc2ccc3c(c2)CCCN3S(=O)(=O)c2ccc(C)cc2)cc1 the results were Cruzain Triton -2% and Cruzain inh noDet inconclusive.
C=CCn1c(=N)c(C(=O)NCCCOC)cc2c(=O)n3cc(C)ccc3nc21 was read as Cruzain Triton inconclusive, NS1 inh 2% and Cruzain inh noDet inconclusive.
Screening COc1cccc(NC(=O)Cn2c(=O)n(CCc3ccc(OC)c(OC)c3)c(=O)c3ccccc32)c1 returned Cruzain Triton -6% and Cruzain inh noDet 5%.
O=C1CC(=C2c3ccccc3-c3ccccc32)C(=O)N1CCCCN1CCN(c2ccccc2)CC1 was read as Cruzain Triton -16%, NS1 inh inconclusive and Cruzain inh noDet 16µM*.
COc1ccccc1NS(=O)(=O)c1cc([N+](=O)[O-])ccc1N/N=C/c1c[nH]c2ccccc12 was read as Cruzain Triton 6%, NS1 inh 4% and Cruzain inh noDet 10µM*.
